D2 ag-1: activates the human D2 dopamine receptor; AID 624465; activation, % (concentration not given with the values); DiscoveRx PathHunter D2 beta-arrestin, luminescence, 90 min; 100% = 57 uM dopamine signal; actives 0.084% (n = 360,000); in the data active = activation above about 40%; inconclusive = between about 15% and that limit
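Agonist mode: compounds alone added to overnight-plated D2 PathHunter cells for 90 min at 37 C, with 57 uM final dopamine (EC100) defining full response. Beta-arrestin recruitment detected by chemiluminescent reagent, read after 1 h at ambient temperature.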
D2 antag: antagonizes the human D2 dopamine receptor | HEK293 TREx D2 cells, calcium flux, dopamine EC80 | inhibition, % at 10 µM | P14416 | AID 485344 | actives 2% (n = 340,000); in the data active = inhibition above about 30%; inactive = below that, where a call was filed
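Tetracycline-induced HEK293 TREx cells expressing D2 receptor forced-coupled to calcium signalling, loaded with no-wash calcium dye. Compounds added and calcium flux read 180 s, then dopamine added at EC80 and read a further 180 s.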
D2 PAM-1: positively modulates the human D2 dopamine receptor allosterically; P14416; HEK293 T-REx D2, calcium flux, EC20 dopamine potentiation; potentiation, % at 10 µM; actives 0.34% (n = 340,000);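 active = potentiation over 3 SD above the plate norm, cut at about 30% in these data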
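Tetracycline-induced HEK293 T-REx cells force-coupled to calcium signalling expressed D2; compounds were pin-added after a 10 s baseline, read kinetically 180 s, then an EC20 dopamine challenge followed with a further 180 s calcium read.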
D2 ag-2: activates the human D2 dopamine receptor; P14416; HEK293 T-REx D2 cells, calcium flux agonist mode; activation, % at 2 µM; actives 0.53% (n = 340,000);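 active = activation over 3 SD above normal in the single-dose calcium agonist read, cut at about 30% in these data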
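In this primary screen, compounds producing a positive calcium signal within 180 s of addition to tetracycline-induced, force-coupled HEK293 Trex D2 cells are flagged; cells are dye-loaded with a no-wash calcium kit beforehand.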
D2 PAM-2: human D2 receptor positive allosteric modulation. P14416. AID 624464. actives 0.23% (n = 360,000). DiscoveRx D2 beta-arrestin cells, luminescence, 90 min; 100% = 57 uM dopamine signal. potentiation, % (test concentration not listed); in the data active = potentiation above about 50%; inconclusive = mostly about 30% to 49%
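PathHunter D2 cells, attached overnight at 37 deg C, received compound in DMSO plus dopamine at EC20 (50 nM final) for 90 min at 37 deg C. Beta-arrestin recruitment was read as luminescence after 1 h with detection reagent at ambient temperature.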
D3 arrestin ag: activates human D3 dopamine receptor beta-arrestin recruitment. shares compounds with D2 ag-2. DiscoveRx D3 beta-arrestin cells, luminescence, 90 min. actives 4% (n = 2,300). Potency, µM (highest dose often 76.9 µM), most hits filed as activators; note: nearly all actives have a fitted effect of over 70% in size
Target sequence (P35462 whole entry, looked up): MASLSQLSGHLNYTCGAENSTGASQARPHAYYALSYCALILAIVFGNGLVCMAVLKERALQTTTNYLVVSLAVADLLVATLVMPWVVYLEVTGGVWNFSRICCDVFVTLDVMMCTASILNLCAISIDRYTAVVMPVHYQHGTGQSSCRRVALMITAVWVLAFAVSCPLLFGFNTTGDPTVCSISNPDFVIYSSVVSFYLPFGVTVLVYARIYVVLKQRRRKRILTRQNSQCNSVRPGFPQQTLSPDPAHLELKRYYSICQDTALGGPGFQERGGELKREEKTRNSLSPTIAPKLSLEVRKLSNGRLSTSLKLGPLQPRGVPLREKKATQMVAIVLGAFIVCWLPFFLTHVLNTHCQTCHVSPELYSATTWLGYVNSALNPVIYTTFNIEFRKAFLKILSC
D2 ag-3: activates human D2 dopamine receptor in D3 counterscreen. shares compounds with D2 ag-2. DiscoveRx PathHunter D2 beta-arrestin, luminescence, 90 min; response scale: percent relative to full dopamine signal. Potency, µM (top dose mostly 76.9 µM), usual class: activators. actives 5.9% (n = 2,300); note: nearly all actives have a fitted effect of over 70% in size
Hits are given with their value; i = inactive; ? = inconclusive; nt = no result shown; ! = repeats disagree. Only some compounds are listed: those with a hit (about 2.4% of all), similar ones and a draw of the others. Unless noted, calls come from the whole dose curve; as a rule, active = well fitted activation curve with a large enough effect; inconclusive = small, poorly fitted or top-dose-only effect; inactive = flat fitted curve, though single readings scatter.

SMILES	D2 ag-1	D2 antag	D2 PAM-1	D2 ag-2	D2 PAM-2	D3 arrestin ag	D2 ag-3
COc1ccc(C(=O)N2CCN(CCCc3ccccc3)CC2)cc1OC	i	i	i	40	i	?	i
NC(=O)c1ccc(SCC(=O)OCC(=O)NC2CCCCCCC2)c([N+](=O)[O-])c1	i	i	i	i	i	i	i
O=C1C=C(/C=C/c2ccccc2)C[C@@H](c2ccc(F)cc2)C1	i	i	i	i	i	i	i
COc1ccc(-c2nc3n(c(=O)c2C#N)CCS3)cc1	i	nt	nt	nt	i	nt	nt
Cc1ccc(N(C(=O)c2ccco2)C2C=CS(=O)(=O)C2)cc1 (stereo not drawn)	i	i	i	i	i	nt	nt
O=C(Cc1ccc(Cl)cc1)SCc1ccccc1	i	i	i	i	i	i	i
COc1ccccc1C1NC(=O)NC(C)=C1C(=O)OCc1ccccc1 (stereo not drawn)	i	i	i	i	i	nt	nt
COc1ccc(C)cc1NC(=O)NC(C)c1ccc2c(c1)OCO2 (stereo not drawn)	i	i	i	65	i	i	i
CC(C)N1CCN(CC2COc3ccccc3O2)CC1 (stereo not drawn)	i	i	i	35	i	i	i
COc1ccc(NC(=O)c2ccc(NC(=O)CN3CCN(c4ccccc4O)CC3)cc2)cc1	i	nt	nt	nt	i	nt	nt
Cc1cnc(C(=O)Nc2ccc(S(=O)(=O)NCC(C)C)cc2)cn1	i	36	i	i	i	i	i
CCOC(=O)Cc1csc(NC(=O)c2csc(C)c2)n1	i	i	i	61	i	i	i
Cc1c(Cl)cccc1N(CC(=O)NC1CCCCC1)S(C)(=O)=O	i	i	i	72	i	i	i
FC(F)(F)c1cccc(NC(=S)N2CCN(c3ccccn3)CC2)c1	i	i	i	i	i	i	i
COc1ccc(-c2cc(C(F)(F)F)nc(N3CCCCCC3)n2)cc1	i	i	i	i	i	nt	nt
Cc1nc(C(F)(F)F)ccc1C(=O)N1CCC1(C)C(=O)NS(=O)(=O)c1ccc(C#N)cc1 (stereo not drawn)	i	nt	nt	nt	i	nt	nt
Cc1cc[n+](-c2[nH]c(=O)sc2/C=N/NC([S-])=Nc2ccccc2)cc1	i	i	i	i	i	nt	nt
COc1cc2[nH]c3c(=O)n4c(nc3c2cc1OC)SCCC4	i	i	i	i	i	i	i
Cc1csc(Sc2ccc([N+](=O)[O-])cc2C(=O)OCC(=O)NC2CCCC(C)C2C)n1 (stereo not drawn)	i	i	i	i	i	nt	nt
COc1ccccc1-c1ccc2c(c1)C(C)(Cc1cccc(C#N)c1)C(=O)N2 (stereo not drawn)	i	nt	nt	nt	i	nt	nt
O=C(N/C(=C\c1ccc(Br)cc1)C(=O)N1CCOCC1)c1ccc(Br)o1	i	i	nt	i	i	nt	nt
Cc1nnc(SCC(=O)Nc2nc(-c3ccccc3)cs2)n1N	i	i	i	i	i	nt	nt
CN1CCc2c(sc(/N=C/c3cc(Cl)ccc3O)c2C#N)C1	52.1	83.3	i	87.7	i	i	i
CCc1cccc(CC)c1NC(=S)NCCc1ccc(O)c(O)c1	i	i	i	36	i	40µM	?
Cc1ccc(-n2c(/C=C/c3c(C)n(C)c4ccccc34)nc3ccccc3c2=O)cc1	nt	nt	i	i	nt	nt	nt
SMILES	D2 ag-1	D2 antag	D2 PAM-1	D2 ag-2	D2 PAM-2	D3 arrestin ag	D2 ag-3
CCS(=O)(=O)N1CCCC(C(=O)NC2CCCCC2C)C1 (stereo not drawn)	i	i	i	i	i	nt	nt
OC(C#CCN1CCCC1)(c1ccccc1)c1cccnc1 (stereo not drawn)	i	i	i	i	i	nt	nt
CCOC(=O)c1c(NC(=S)Nc2ccccc2)sc2c1CCN(CC)C2	i	i	i	i	i	i	i
CCCS(=O)(=O)N1CCC(C(=O)NC2CCCCC2C)CC1 (stereo not drawn)	i	i	i	i	i	i	i
CCC(C)N(CCNC(=O)c1ccc2c(c1)NC(=O)c1ccccc1S2)C1CCCCC1 (stereo not drawn)	i	nt	i	nt	i	i	i
Cc1cccc(OCCOCCSc2ncccn2)c1	i	i	i	i	i	nt	nt

Assay outcomes: PubChem BioAssay, National Center for Advancing Translational Sciences (NCATS)
